Measured values published in PubChem BioAssay AID2234 (The Scripps Research Institute Molecular Screening Center, 2010).
About 480 (0.15%) of roughly 320,000 compounds were called active. Shown is part of a subset that was picked to be rich in actives. Unmarked numbers belong to inactive results. Rule as the data show it: active = inhibition above about 33%; inactive = the rest.

These compounds were tested against Lytic switch protein BZLF1 (Epstein-Barr virus (strain B95-8)) (UniProt P03206) (assay: Zta-DNA interaction blockers, Epstein-Barr virus – biochemical, fluorescence polarization, single concentration, counter-screen for EBNA-1 inhibitor project, primary screen (AID 2234)). Details: ZTA-DNA binding, at 11 µM, active compounds read high.
Sequence of Lytic switch protein BZLF1 (Epstein-Barr virus (strain B95-8)) (P03206 whole entry, looked up): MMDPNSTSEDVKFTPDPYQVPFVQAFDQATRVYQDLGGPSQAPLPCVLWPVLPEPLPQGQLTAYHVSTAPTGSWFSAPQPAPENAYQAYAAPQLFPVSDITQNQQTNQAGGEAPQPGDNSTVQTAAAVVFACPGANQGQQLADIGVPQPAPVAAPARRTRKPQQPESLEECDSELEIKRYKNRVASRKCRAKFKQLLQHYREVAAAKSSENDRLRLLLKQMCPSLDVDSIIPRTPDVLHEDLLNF
`CC(C)(C)C(=O)COC(=O)c1cc(S(=O)(=O)N2CCCCC2)ccc1N1CCOCC1` was tested, and the inhibition was -4.54%. Compound `CC(=O)NNC1=Nc2ccccc2N(C)C(C)C1` (configuration not stated) has an inhibition of -9.35%. `CN(C)Cc1c(O)ccc2occ(C(O)c3ccccc3)c12` (configuration not stated) showed an inhibition of -10.8%. Work on `COCCOC(=O)C1=C(C)NC(=O)NC1c1cc2c(cc1Br)OCO2` (configuration not stated) yielded an inhibition of -2.42%. `CCC(C)OC(=O)C(C)Oc1ccc(-c2ccccc2)cc1` (configuration not stated) was tested, and the inhibition was -16.6%. Compound `COc1ccc(N2CCN(C3CCCCC3NS(=O)(=O)c3ccccc3)CC2)cc1` (configuration not stated) has an inhibition of -13.4%. `COc1ccc(-c2nnc(SC(=O)N3c4ccccc4Sc4ccccc43)o2)cc1` showed an inhibition of 6.65%. In the case of `O=C(CCCCCn1c(=S)[nH]c2ccsc2c1=O)NC1CCCCC1`, the inhibition is reported as 10.7%. For `Cc1cccn2c(CNCC(C)Oc3cccnc3)c(C(=O)N3CCOCC3)nc12` (configuration not stated), the inhibition was 13.7%. `CCCN1CCN(C(=O)CCCNC(=O)c2ccc(Cl)cc2)CC1` showed an inhibition of 1.38%. `COc1cc(NC(=S)N2CCCC(C)C2)c(OC)cc1Cl` (configuration not stated) showed an inhibition of 1.82%. Compound `O=C(/C=C/c1cc2c(cc1Br)OCO2)NCc1ccc(Cl)cc1` has an inhibition of -6.35%. In the case of `CCN1C(=NCC(C)C)N[C@@H](CCc2ccccc2)[C@H](C(=O)NCC(C)C)[C@H]1C`, the inhibition is reported as -17.1%. `O=C(Nc1ccc2oc(-c3ccccc3F)nc2c1)c1ccco1` was tested, and the inhibition was 15.1%. Work on `CCn1c(O)c2ccc(C(=O)N=NC(=O)c3cccnc3)cc2c1O` yielded an inhibition of -7.57%. `CC[N+](C)(CC)CCC[n+]1c(-c2ccccc2)c2cc(N)ccc2c2ccc(N)cc21` was tested, and the inhibition was 76.6% (active). Compound `Cc1cccc(N2C(=O)N3[C@H](c4ccc(F)cc4)[C@@H]4C(=O)N(C5CCCCC5)C(=O)[C@@H]4[C@]3(Cc3ccccc3)C2=O)c1` has an inhibition of -2.81%. `Cc1ccc(C(=O)NCC(c2cccs2)N(C)C)cc1S(=O)(=O)N1CCOCC1` (configuration not stated) was tested, and the inhibition was -3.98%. Compound `CN1/C(=c2/s/c(=C3/C(=O)N(c4ccccc4)NC3=Nc3ccccc3)n(C)c2=O)C(C)(C)c2ccccc21` has an inhibition of 7.42%. Work on `Cc1ccccc1CN1C(=O)c2ccccc2Sc2ccc(C(=O)NCCCN3CCOCC3)cc21` yielded an inhibition of 5.14%. `CC1(C)O[C@@H]2CC3C4C[C@H](F)C5=CC(=O)C=CC5(C)C4C(O)CC3(C)[C@]2(C(=O)CO)O1` (some centres not stated) gave an inhibition of 3.09%. `O=C(CNS(=O)(=O)c1ccc(Br)s1)N1CCN(C(=O)c2ccco2)CC1` was tested, and the inhibition was 0.26%. For `COc1ccc(N2CCN(C(=O)CN3C(=O)COc4ccccc43)CC2)cc1`, the inhibition was 49.2% (active). `COc1ccc(-c2nonc2NC(=O)c2oc3ccc(F)cc3c2C)cc1OC` gave an inhibition of -1.66%. For `CN1CCN(Cc2nc3cc(NC(=O)COc4ccc([N+](=O)[O-])cc4)ccc3n2C)CC1`, the inhibition was -16.4%. `O=C(CCCC(=O)N(CC(=O)NC1CCCC1)Cc1ccccc1Cl)Nc1ccccn1` showed an inhibition of 2.7%. With `Cc1ccc2c(C)c(C(=O)N3CCN(c4ccncc4)CC3)oc2c1C` the inhibition was 1.76%. Compound `Cc1ccc(Cc2nnc(SCC(=O)Nc3ccccc3C)[nH]c2=O)cc1` has an inhibition of 0.83%. `CCN(CC)c1ccc(C(=O)Nn2c(C)nc3ccccc3c2=O)cc1` showed an inhibition of -9.3%. In the case of `C=CCn1c(SCC(=O)NC(=O)Cc2ccccc2)nc2ccccc2c1=O`, the inhibition is reported as -2.81%. Work on `COC(=O)Nc1ccc(S(=O)(=O)N(C)CC(F)(F)C(F)F)cc1` yielded an inhibition of 9.51%. Compound `O=C(Nc1ccccc1)c1cc2ccccc2[nH]1` has an inhibition of -12.6%. For `CC(C)N(C(=O)Cn1cc(S(=O)(=O)CC(=O)N2CCOCC2)c2ccccc21)C(C)C`, the inhibition was -2.48%. `CC(C)C(=O)N1CCC2(CC1)Oc1ccc(F)cc1C(=O)C21CC(c2ccccc2)=NO1` (configuration not stated) was tested, and the inhibition was 7.48%. For `O=C(OCC1OC(Oc2ccc(O)cc2)C(O)C(O)C1O)c1ccccc1` (configuration not stated), the inhibition was -3.45%. `CCSc1sc(CC)cc1C=O` showed an inhibition of 3.38%. `Cc1ccc(C2CC(c3cccc(NS(C)(=O)=O)c3)=NN2S(C)(=O)=O)cc1` (configuration not stated) gave an inhibition of 0.89%. With `CCc1nn(CCCC(=O)Nc2ccc(C)cc2C)c(=O)c2cc3occc3n12` the inhibition was -0.14%. `CCc1c(C)nc2c(-c3ccccc3)c(C)nn2c1Nc1ccc(NC(C)=O)cc1` was tested, and the inhibition was -11.9%. `N#CCSc1nc2ccc(N3CCOCC3)cc2c(=O)n1CCc1ccccc1` was tested, and the inhibition was -10.6%. Compound `COc1ccc(S(=O)(=O)/N=C2\C=C(NS(=O)(=O)c3ccccc3)C(=O)c3ccccc32)cc1` has an inhibition of 7.31%. `CC1CCC2(CC1)NC(=O)N(CC(=O)c1cccn1C)C2=O` (configuration not stated) showed an inhibition of -3.24%. `CCCC(C)n1[nH]c(=O)c2c(C)cc(C)nc21` (configuration not stated) showed an inhibition of 11.1%. In the case of `Cc1ccc(Cc2nnc(SCC(=O)Nc3ccc(C)cc3C)[nH]c2=O)cc1`, the inhibition is reported as 2.99%. `CCc1c(C)nc(N)n2c(SCC(=O)NC3CCCCC3)nnc12` was tested, and the inhibition was -21.8%. `CCOC(=O)CC(NC(=O)C1c2ccccc2Oc2ccccc21)c1ccc(C)cc1` (configuration not stated) showed an inhibition of 2.93%. Work on `O=C(c1cc(S(=O)(=O)N2CCOCC2)ccc1Cl)N1CCOCC1` yielded an inhibition of 17.7%. Work on `O=C(Nc1ccc(F)cc1F)N1CCCN(CCOc2ccccc2)CC1` yielded an inhibition of -6.16%. In the case of `C#CCOCCOCCOCCNc1nc(N2CCN(C(=O)CCCCCCCCCCNC(=O)[C@H]([C@@H](C)CC)n3cc(CCCCN=C(N)N)nn3)CC2)nc(N2CCN(C(=O)CCCCCCCCCCNC(=O)[C@H](CO)n3cc(CCCSC)nn3)CC2)n1`, the inhibition is reported as 134% (active). `CC1=CC2=NC(=O)CC(C)(C(=O)N(CC(=O)NC(C)(C)C)Cc3ccccc3)N2C=C1` (configuration not stated) showed an inhibition of -6.91%. For `CC(=O)c1sc2nc(SCC(=O)N3CCCCC3)[nH]c(=O)c2c1C`, the inhibition was -1.4%. `Cc1cc(/C=N/NC(N)=O)c(C)n1C1CCCCC1` showed an inhibition of 15.4%. For `Cc1ccc(-c2nn(-c3ccc(F)cc3)cc2C(=O)NCC(c2cccs2)N2CCOCC2)cc1` (configuration not stated), the inhibition was 2.78%. `CC(=O)Nc1ccc(S(=O)(=O)N(C)c2ccc(OCC(=O)OCC(=O)N3CCCCC3)cc2)cc1` showed an inhibition of -11.6%. For `CCC(=O)Nc1ccc(C(=O)Nc2cc(C)on2)cc1`, the inhibition was -11.8%. `CCCCC1N2CC3([N+](=O)[O-])CN1CC([N+](=O)[O-])(C2)C3(C)C` (configuration not stated) was tested, and the inhibition was 7.41%. For `C#CCOCCOCCOCCNc1nc(N2CCN(C(=O)CCCCCCCCCCNC(=O)Cn3cc(CCCCCN)nn3)CC2)nc(N2CCN(C(=O)CCCCCCCCCCNC(=O)[C@H](CO)n3cc(CCCSC)nn3)CC2)n1`, the inhibition was 24.8%.
